# Publication PMC7862700, “An all-to-all approach to the identification of sequence-specific readers for epigenetic DNA modifications on cytosine”
# Key:
# Test in all cases: DAPPL (digital affinity profiling via proximity ligation, sequencing); 10 mM Tris-HCl pH 7.5, 50 mM NaCl, 1 mM DTT, 4% glycerol, room temperature, 30 min; GST-TFs on glutathione beads, 16-mer random dsDNA library, 0.1% formaldehyde crosslink after washing; high values mean tight binding
# Settings in all cases: protein: recombinant; tags: N-terminal GST; dsDNA, one strand shown
# ELK1 = molecular target: T1, ELK1 (Homo sapiens, UniProt P19419 1-428)
# T1 sequence: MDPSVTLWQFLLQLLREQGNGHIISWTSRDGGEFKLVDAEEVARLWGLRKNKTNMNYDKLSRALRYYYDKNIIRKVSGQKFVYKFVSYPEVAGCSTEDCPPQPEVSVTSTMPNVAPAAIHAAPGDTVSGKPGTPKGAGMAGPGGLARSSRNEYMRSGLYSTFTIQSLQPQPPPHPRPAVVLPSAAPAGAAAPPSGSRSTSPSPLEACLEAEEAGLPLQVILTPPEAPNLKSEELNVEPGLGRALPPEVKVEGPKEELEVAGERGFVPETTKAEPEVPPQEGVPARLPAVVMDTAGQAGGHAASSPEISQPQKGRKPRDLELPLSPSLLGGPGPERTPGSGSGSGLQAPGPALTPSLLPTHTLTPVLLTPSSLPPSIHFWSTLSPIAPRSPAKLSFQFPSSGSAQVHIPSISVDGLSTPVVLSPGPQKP
# Summary of the method: (§1)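 Binding signal is each hexamer's read frequency for a factor divided by its frequency in the tag-only sample. The factors were GST-fused human transcription factors from yeast, captured on glutathione beads, DNA-barcoded and pooled with that sample. Pools were incubated with 200 nmole of a random double-stranded 16-mer DNA library in Tris/NaCl/DTT/glycerol buffer at room temperature for 30 min, then washed, crosslinked with 0.1% formaldehyde, proximity-ligated with BsaI/T4 ligase (1 h, 37 °C), PCR-amplified and sequenced on an Illumina NextSeq500.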
# GABPA = molecular target: T2, GABPA (Homo sapiens, UniProt Q06546 1-454)
# T2 sequence: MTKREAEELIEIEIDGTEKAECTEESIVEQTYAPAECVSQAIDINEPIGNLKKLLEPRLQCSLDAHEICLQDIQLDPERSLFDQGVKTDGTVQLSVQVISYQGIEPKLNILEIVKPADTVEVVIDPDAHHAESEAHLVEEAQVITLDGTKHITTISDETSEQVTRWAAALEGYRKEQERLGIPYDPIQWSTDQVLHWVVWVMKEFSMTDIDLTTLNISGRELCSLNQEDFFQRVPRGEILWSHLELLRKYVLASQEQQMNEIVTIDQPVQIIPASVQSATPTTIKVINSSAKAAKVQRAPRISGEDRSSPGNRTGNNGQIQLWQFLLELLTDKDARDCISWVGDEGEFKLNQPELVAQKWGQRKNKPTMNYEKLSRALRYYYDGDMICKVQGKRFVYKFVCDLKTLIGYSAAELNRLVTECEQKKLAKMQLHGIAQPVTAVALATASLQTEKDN
# Summary of the method: as §1
# ERG = molecular target: T3, ERG (Homo sapiens, UniProt P11308 1-479)
# T3 sequence: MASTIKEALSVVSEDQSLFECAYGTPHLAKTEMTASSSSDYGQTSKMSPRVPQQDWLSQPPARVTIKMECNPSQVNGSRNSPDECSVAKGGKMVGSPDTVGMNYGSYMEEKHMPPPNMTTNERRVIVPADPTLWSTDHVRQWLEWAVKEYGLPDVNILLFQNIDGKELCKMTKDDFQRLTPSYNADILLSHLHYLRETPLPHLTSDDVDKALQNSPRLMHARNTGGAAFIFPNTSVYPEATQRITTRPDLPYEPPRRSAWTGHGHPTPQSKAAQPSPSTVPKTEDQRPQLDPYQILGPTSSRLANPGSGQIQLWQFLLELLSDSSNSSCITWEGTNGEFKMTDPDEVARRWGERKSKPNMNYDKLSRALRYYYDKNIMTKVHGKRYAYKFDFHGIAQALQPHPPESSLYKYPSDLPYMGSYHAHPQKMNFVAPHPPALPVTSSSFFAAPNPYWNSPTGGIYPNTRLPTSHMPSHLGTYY
# Summary of the method: as §1
# ELF1 = ELF1 (Homo sapiens, UniProt P32519 1-619)
# Sequence of ELF1 (P32519 whole entry): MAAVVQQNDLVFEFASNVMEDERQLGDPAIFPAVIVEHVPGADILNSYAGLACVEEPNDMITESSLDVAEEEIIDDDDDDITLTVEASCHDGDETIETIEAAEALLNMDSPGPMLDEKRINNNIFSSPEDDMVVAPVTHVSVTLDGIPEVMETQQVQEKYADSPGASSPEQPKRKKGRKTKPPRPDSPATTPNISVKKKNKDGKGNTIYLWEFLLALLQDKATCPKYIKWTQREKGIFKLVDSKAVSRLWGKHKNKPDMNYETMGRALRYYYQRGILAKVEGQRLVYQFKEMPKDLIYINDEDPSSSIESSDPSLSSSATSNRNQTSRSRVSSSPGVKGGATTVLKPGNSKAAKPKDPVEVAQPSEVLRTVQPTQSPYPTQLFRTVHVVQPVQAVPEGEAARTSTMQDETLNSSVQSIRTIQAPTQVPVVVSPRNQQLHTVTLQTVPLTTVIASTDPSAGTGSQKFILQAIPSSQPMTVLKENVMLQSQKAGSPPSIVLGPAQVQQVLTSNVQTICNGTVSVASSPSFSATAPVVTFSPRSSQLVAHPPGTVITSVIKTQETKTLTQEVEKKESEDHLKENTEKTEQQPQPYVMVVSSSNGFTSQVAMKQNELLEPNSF
# Summary of the method: as §1
# EHF = molecular target: T4, EHF (Homo sapiens, UniProt Q9NZC4 1-300)
# T4 sequence: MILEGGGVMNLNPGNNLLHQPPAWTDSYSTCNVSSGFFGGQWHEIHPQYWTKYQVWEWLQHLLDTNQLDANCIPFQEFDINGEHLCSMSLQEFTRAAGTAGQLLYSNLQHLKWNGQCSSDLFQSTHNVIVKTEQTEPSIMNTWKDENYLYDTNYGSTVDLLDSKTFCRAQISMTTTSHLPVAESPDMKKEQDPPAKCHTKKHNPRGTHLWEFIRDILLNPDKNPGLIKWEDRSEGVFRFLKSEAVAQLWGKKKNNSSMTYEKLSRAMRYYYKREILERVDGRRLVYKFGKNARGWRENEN
# Summary of the method: as §1
# FEV = molecular target: T5, FEV (Homo sapiens, UniProt Q99581 1-238)
# T5 sequence: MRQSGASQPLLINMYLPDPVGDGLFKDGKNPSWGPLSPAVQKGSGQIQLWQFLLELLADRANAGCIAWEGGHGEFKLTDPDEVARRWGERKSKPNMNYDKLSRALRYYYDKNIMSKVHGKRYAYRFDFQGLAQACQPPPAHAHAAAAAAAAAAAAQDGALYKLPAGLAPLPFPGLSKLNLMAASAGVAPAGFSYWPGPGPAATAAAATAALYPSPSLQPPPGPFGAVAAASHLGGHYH
# Summary of the method: as §1
# ETV5 = ETV5 (Homo sapiens, UniProt P41161 1-510)
# Sequence of ETV5 (P41161 whole entry): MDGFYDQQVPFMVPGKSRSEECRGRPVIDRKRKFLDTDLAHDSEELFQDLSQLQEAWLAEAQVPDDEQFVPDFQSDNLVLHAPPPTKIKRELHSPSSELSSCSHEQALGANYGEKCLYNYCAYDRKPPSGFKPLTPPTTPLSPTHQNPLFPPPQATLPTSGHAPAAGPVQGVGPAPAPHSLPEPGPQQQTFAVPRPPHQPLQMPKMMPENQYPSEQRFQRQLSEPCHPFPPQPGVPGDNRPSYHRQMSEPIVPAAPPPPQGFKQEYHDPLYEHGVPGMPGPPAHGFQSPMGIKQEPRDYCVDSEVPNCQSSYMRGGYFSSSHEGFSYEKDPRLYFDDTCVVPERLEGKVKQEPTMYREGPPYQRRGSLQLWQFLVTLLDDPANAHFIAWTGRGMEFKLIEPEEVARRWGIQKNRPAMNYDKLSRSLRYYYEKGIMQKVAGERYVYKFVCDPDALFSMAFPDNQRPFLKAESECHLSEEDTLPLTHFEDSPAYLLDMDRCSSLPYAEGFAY
# Summary of the method: as §1
# ELF4 = ELF4 (Homo sapiens, UniProt Q99607 1-663)
# Sequence of ELF4 (Q99607 whole entry): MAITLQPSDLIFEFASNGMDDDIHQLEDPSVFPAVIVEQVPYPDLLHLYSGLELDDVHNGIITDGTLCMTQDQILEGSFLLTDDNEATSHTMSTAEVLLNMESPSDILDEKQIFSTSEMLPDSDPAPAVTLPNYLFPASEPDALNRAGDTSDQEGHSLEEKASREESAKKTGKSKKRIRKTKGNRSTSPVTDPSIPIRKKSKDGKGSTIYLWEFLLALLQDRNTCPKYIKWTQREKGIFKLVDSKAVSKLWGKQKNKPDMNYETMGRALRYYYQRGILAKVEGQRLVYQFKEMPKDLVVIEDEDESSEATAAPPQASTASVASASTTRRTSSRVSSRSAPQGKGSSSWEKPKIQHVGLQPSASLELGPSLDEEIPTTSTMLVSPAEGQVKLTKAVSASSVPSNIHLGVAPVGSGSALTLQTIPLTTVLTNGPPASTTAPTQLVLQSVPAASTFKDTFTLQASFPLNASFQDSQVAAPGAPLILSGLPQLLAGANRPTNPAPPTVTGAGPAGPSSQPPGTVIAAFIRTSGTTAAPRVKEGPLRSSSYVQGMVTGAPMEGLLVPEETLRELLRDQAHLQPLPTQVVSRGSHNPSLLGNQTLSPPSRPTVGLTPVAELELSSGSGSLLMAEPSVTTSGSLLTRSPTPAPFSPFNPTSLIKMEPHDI
# Summary of the method: as §1
# ETV2 = molecular target: T6, ETV2 (Homo sapiens, UniProt O00321 1-342)
# T6 sequence: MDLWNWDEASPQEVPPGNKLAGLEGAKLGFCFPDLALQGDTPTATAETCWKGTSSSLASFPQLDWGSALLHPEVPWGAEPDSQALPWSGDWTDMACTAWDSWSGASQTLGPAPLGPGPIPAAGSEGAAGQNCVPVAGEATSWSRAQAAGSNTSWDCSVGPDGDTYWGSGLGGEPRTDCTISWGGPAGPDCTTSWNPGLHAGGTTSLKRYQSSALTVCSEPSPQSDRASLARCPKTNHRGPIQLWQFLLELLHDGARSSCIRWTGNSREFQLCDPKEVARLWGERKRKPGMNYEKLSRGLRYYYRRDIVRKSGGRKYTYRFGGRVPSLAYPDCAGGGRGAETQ
# Summary of the method: as §1
# ELF3 = molecular target: T7, ELF3 (Homo sapiens, UniProt P78545 1-371)
# T7 sequence: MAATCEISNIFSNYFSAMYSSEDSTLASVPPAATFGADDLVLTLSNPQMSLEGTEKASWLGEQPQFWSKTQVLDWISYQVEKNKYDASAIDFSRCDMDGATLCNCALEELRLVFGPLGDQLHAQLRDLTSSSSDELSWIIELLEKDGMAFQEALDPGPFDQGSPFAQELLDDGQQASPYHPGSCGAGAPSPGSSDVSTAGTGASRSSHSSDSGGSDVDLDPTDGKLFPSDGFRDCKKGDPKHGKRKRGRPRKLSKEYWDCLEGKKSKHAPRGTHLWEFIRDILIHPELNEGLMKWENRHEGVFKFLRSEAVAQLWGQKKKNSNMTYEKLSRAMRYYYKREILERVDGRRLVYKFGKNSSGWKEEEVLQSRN
# Summary of the method: as §1
# ETV1 = ETV1 (Homo sapiens, UniProt P50549 1-477)
# Sequence of ETV1 (P50549 whole entry): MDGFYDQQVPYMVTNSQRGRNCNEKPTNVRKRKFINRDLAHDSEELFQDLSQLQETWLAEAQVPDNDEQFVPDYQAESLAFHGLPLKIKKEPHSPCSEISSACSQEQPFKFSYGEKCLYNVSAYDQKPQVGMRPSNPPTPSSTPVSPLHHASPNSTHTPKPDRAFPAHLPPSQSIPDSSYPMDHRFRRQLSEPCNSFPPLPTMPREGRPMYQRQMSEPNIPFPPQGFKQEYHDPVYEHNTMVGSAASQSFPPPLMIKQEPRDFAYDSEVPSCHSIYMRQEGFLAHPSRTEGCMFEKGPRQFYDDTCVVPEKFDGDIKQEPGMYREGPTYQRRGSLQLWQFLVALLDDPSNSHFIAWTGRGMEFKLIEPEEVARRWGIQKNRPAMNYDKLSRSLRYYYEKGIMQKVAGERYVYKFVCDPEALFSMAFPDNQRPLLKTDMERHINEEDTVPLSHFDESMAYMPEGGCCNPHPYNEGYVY
# Summary of the method: as §1
# ERF = molecular target: T8, ERF (Homo sapiens, UniProt P50548 1-548)
# T8 sequence: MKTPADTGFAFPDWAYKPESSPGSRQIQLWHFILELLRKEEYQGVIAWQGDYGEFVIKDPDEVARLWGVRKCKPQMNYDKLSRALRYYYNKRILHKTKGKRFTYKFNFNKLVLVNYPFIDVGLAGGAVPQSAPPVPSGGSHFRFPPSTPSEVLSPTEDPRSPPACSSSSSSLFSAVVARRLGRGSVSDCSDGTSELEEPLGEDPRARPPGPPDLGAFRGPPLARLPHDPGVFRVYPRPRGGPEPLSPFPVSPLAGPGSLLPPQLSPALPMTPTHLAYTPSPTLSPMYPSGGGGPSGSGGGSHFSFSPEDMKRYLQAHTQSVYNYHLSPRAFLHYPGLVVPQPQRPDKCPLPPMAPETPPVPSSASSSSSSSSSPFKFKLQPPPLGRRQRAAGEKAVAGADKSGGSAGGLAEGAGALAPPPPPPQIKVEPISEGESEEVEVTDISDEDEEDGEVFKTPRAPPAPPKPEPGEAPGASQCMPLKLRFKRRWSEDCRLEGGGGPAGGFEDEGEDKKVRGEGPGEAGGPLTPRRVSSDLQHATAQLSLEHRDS
# Summary of the method: as §1
# ETV3L = molecular target: T9, ETV3L (Homo sapiens, UniProt Q6ZN32 1-361)
# T9 sequence: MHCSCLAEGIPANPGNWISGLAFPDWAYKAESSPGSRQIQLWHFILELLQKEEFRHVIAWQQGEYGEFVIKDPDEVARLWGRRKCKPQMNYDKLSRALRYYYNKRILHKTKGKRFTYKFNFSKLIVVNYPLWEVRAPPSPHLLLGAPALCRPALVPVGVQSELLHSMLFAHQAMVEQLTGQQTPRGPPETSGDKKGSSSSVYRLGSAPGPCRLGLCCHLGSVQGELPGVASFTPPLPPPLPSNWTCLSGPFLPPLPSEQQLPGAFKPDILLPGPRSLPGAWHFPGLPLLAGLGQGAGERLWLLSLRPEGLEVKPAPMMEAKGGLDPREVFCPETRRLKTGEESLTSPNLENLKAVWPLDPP
# Summary of the method: as §1
# ETS2 = molecular target: T10, ETS2 (Homo sapiens, UniProt P15036 1-469)
# T10 sequence: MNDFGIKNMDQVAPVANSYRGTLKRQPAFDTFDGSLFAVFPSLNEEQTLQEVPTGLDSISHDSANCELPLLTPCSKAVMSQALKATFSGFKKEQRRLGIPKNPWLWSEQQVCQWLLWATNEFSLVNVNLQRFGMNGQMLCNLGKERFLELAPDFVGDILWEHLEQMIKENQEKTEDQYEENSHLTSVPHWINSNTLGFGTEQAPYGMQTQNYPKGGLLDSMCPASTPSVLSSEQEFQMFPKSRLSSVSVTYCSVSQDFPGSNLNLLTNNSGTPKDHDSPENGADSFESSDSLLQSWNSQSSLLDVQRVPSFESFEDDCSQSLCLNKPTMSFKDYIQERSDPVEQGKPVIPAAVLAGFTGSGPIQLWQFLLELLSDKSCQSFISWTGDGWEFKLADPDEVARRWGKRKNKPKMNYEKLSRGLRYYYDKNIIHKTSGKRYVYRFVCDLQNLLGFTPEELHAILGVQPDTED
# Summary of the method: as §1
# SPDEF = molecular target: T11, SPDEF (Homo sapiens, UniProt O95238 1-335)
# T11 sequence: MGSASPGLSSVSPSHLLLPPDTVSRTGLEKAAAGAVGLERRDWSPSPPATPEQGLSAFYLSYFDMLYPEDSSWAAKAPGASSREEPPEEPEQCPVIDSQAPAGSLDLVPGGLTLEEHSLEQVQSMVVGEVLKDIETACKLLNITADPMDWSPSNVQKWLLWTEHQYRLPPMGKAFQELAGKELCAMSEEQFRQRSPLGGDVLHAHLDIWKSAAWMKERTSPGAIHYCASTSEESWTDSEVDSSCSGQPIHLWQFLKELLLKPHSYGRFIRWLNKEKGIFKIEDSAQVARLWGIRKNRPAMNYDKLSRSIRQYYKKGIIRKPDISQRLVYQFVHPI
# Summary of the method: as §1
# ETV7 = molecular target: T12, ETV7 (Homo sapiens, UniProt Q9Y603 1-341)
# T12 sequence: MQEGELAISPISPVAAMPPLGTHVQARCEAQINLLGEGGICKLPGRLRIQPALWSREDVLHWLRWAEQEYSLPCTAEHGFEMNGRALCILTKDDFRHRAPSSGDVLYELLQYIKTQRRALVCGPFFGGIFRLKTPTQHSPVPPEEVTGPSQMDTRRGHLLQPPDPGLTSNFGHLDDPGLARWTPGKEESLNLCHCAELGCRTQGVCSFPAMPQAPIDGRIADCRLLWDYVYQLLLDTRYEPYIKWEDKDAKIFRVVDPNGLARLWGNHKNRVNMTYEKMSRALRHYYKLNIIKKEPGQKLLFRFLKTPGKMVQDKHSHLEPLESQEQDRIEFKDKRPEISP
# Summary of the method: as §1
# ETV3 = molecular target: T13, ETV3 (Homo sapiens, UniProt P41162-2 1-143)
# T13 sequence: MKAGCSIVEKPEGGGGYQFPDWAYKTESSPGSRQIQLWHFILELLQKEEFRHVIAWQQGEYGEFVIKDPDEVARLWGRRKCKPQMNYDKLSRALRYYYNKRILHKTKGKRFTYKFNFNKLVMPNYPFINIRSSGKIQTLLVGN
# Summary of the method: as §1
# ETV6 = ETV6 (Homo sapiens, UniProt P41212 1-452)
# Sequence of ETV6 (P41212 whole entry): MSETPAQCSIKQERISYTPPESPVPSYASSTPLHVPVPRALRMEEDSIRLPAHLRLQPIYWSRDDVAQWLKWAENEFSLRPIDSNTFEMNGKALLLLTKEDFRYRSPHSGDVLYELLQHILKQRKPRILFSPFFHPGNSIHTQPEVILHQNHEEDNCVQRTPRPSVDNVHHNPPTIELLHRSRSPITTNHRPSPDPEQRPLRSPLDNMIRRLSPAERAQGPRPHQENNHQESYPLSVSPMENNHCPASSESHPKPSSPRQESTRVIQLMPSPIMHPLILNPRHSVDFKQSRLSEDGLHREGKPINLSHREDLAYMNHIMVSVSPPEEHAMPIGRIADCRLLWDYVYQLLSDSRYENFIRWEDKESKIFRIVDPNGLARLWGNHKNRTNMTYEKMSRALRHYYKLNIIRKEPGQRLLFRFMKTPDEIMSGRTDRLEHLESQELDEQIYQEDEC
# Summary of the method: as §1
sequence,measurement,setting,value
ACGCCG,binding signal,ELK1,"1.11 fold enrichment (6-mer frequency, TF over GST control)"
same,binding signal,GABPA,"1.11 fold enrichment (6-mer frequency, TF over GST control)"
same,binding signal,ERG,"1.02 fold enrichment (6-mer frequency, TF over GST control)"
same,binding signal,ELF1,"1.13 fold enrichment (6-mer frequency, TF over GST control)"
same,binding signal,EHF,"1.14 fold enrichment (6-mer frequency, TF over GST control)"
same,binding signal,FEV,"1.14 fold enrichment (6-mer frequency, TF over GST control)"
same,binding signal,ETV5,"1.12 fold enrichment (6-mer frequency, TF over GST control)"
same,binding signal,ELF4,"1.07 fold enrichment (6-mer frequency, TF over GST control)"
same,binding signal,ETV2,"1.07 fold enrichment (6-mer frequency, TF over GST control)"
same,binding signal,ELF3,"1.15 fold enrichment (6-mer frequency, TF over GST control)"
same,binding signal,ETV1,"1.11 fold enrichment (6-mer frequency, TF over GST control)"
same,binding signal,ERF,"1.12 fold enrichment (6-mer frequency, TF over GST control)"
same,binding signal,ETV3L,"1.08 fold enrichment (6-mer frequency, TF over GST control)"
same,binding signal,ETS2,"1.01 fold enrichment (6-mer frequency, TF over GST control)"
same,binding signal,SPDEF,"1.04 fold enrichment (6-mer frequency, TF over GST control)"
same,binding signal,ETV7,"1.14 fold enrichment (6-mer frequency, TF over GST control)"
same,binding signal,ETV3,"1.05 fold enrichment (6-mer frequency, TF over GST control)"
same,binding signal,ETV6,"1.14 fold enrichment (6-mer frequency, TF over GST control)"
